# Laboratory results from PMC7819943, “Rice protein-binding microarrays: a tool to detect cis-acting elements near promoter regions in rice”.
# In all, about 39,000 sequences were measured (“fluorescence intensity (a.u.)”: median about 4,300, highest 2% from about 39,000 on). This is one part of a sample in which the highest values are shown more often than they occur.
# Molecular target: T1, OsSMF1 (Oryza sativa, UniProt Q6ZLB0 1-436)
# T1 sequence: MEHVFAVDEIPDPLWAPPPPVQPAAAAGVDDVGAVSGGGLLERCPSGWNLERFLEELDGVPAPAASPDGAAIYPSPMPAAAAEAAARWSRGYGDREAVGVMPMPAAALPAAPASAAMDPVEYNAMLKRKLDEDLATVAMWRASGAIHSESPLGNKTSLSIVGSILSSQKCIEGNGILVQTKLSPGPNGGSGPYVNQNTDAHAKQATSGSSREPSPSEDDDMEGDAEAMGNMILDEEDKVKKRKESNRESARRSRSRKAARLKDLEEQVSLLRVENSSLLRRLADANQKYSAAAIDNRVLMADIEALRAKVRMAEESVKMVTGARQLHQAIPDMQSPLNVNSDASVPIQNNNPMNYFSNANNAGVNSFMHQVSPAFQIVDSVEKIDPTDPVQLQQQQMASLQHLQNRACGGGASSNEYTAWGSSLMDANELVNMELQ
# Assay: protein-binding microarray (RPBM); PBS, 2% BSA, 51.3 ng/ul salmon testes DNA, 50 uM zinc acetate, 200 nM TF, 25 C, 1 h; high values mean tight binding
# Settings: protein: recombinant; tags: N-terminal polyhistidine and DsRed monomer fusion (pET32a); chain copies: 2; label: CyDye5-dUTP incorporated in the synthesized complementary strand; 3' TTTTT single-stranded linker to array surface; dsDNA, one strand shown
# How it was run: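 The binding signal is fluorescence intensity per array feature (arbitrary units). Readings came from an Axon 4000B scanner after a washed, 2% BSA-blocked, double-stranded custom Agilent array had been incubated for 1 h at 25 °C with 200 nM protein and 50 µM zinc acetate. The protein was a Ni–NTA-purified transcription factor fused N-terminally to polyhistidine and DsRed, expressed in E. coli BL21-CodonPlus.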
row,Sequence,binding signal
1,CTCGCGTCGCCACGCAACTTAATTAATTTAGCCCCTAATTCGGAGTCACCTAGTGCAG,3640 fluorescence intensity (a.u.)
2,GCGCGCGCGCGCGGGCATAGGCGACGCCGCGACGGTGCGGCGGAGTCACCTAGTGCAG,3890 fluorescence intensity (a.u.)
3,CGTCGATTAATTTCCCTGGTAAATACGAAATGTTCATGGTCGGAGTCACCTAGTGCAG,39600 fluorescence intensity (a.u.)
4,ATCAACGTATCTAAACCGGATGGAAACACGTATCTAAACACGGAGTCACCTAGTGCAG,6180 fluorescence intensity (a.u.)
5,TGACATGTGGGGCCCACGCTGACTCAGCCGCCACGTCAGACGGAGTCACCTAGTGCAG,19600 fluorescence intensity (a.u.)
6,TAAGAAAACTACAGCTTTATTACTCAAACTTAATATTAACCGGAGTCACCTAGTGCAG,39800 fluorescence intensity (a.u.)
7,CCCTTCCGGCTTCCACGCGTCGGGAACCGAAGTCCAAACCCGGAGTCACCTAGTGCAG,3360 fluorescence intensity (a.u.)
8,GCTAGCTATTGTTGATTTGTCGTGTTGTAATATATACACTCGGAGTCACCTAGTGCAG,4680 fluorescence intensity (a.u.)
9,GTGTTTATATAAGTGTTTGCATATGTACTATGTTTTAATACGGAGTCACCTAGTGCAG,3730 fluorescence intensity (a.u.)
10,TGATGTTCTTACTGGTGGTGCTGATGACAATACTGAACAGCGGAGTCACCTAGTGCAG,3840 fluorescence intensity (a.u.)
11,GGGGTGAGGTGAGGTTACCACGTCGGCGACGGTGAGGAAGCGGAGTCACCTAGTGCAG,6110 fluorescence intensity (a.u.)
12,TGAACCTCGAAGATGCAAATATGTAGTAGTACGTAGGTCCCGGAGTCACCTAGTGCAG,3310 fluorescence intensity (a.u.)
13,AAAAGACTGGAATACGTGGCGAACAAACTTTATTACACAACGGAGTCACCTAGTGCAG,6740 fluorescence intensity (a.u.)
14,GCATCGCCATCGCCGCGTGGTGGCGCACCATTCGCGTCACCGGAGTCACCTAGTGCAG,5300 fluorescence intensity (a.u.)
15,AGAGGTACGTAAAATGACACATGTGCCTCTTCATACGCTCCGGAGTCACCTAGTGCAG,3150 fluorescence intensity (a.u.)
16,TAGTTGTGACACGTAGAAGTTGAATTTTAACTTTTATGTTCGGAGTCACCTAGTGCAG,4370 fluorescence intensity (a.u.)
17,CATTGCTTTGTTTGATCTTGTGTGCCAATAATTGATGAAACGGAGTCACCTAGTGCAG,55900 fluorescence intensity (a.u.)
18,TTATATCGTTTTAATTTCAATTAAACTTTCAATTTTAGTGCGGAGTCACCTAGTGCAG,48400 fluorescence intensity (a.u.)
19,GAGAGAGAGAGGAGATAATAAAATACTCGATATTGAATTGCGGAGTCACCTAGTGCAG,42500 fluorescence intensity (a.u.)
20,CATTTTCCAGGCCAAGCCAGCTCACATCACCAGAGCAACACGGAGTCACCTAGTGCAG,3720 fluorescence intensity (a.u.)
21,TCACTGCGTGCATGTATGTACGTGGATTGTCCAATTACAACGGAGTCACCTAGTGCAG,3300 fluorescence intensity (a.u.)
22,GTAGCGGCTGCGGCGCTCCAGCTCCTCGGAGGCCCGGTCCCGGAGTCACCTAGTGCAG,3790 fluorescence intensity (a.u.)

row,Sequence,binding signal
1,GAAACCTGATGATGCTTGATGGAAATCCATTAGACAGCGTCGGAGTCACCTAGTGCAG,4580 fluorescence intensity (a.u.)
2,TCCCCAAGTCAGTCAATGCCATCACTGTCATCTGCTCTCACGGAGTCACCTAGTGCAG,3200 fluorescence intensity (a.u.)
3,TGGTGGTGGAAATTTTGGAAATCGTGAGGGCTACACATACCGGAGTCACCTAGTGCAG,3550 fluorescence intensity (a.u.)
4,CTTAGTCGCCATTTTCTTCCCATATCCACGCGCCACGTGGCGGAGTCACCTAGTGCAG,25100 fluorescence intensity (a.u.)
5,CTATGCCTTGTCAACATTCAACCCCTCCAATAGACTTTGTCGGAGTCACCTAGTGCAG,3210 fluorescence intensity (a.u.)
6,TCATTGGTATCTCAATGACATGTAGGACCTACATGAGTCACGGAGTCACCTAGTGCAG,8190 fluorescence intensity (a.u.)
7,GGCGGCGCCGACGACTCCGCGCCGCTCGGCCTCATCGTCGCGGAGTCACCTAGTGCAG,3190 fluorescence intensity (a.u.)
8,CATCATGTCCTATCTGAACTGTTACAACCACGACGTAGTACGGAGTCACCTAGTGCAG,3320 fluorescence intensity (a.u.)
9,GATTTTATTCGACGTGTCAGCTGACTCAGATGGTCGGTAGCGGAGTCACCTAGTGCAG,39100 fluorescence intensity (a.u.)
10,TTGTGATGTCCACGTATTCAGGATTAGACCACAGGCCCGGCGGAGTCACCTAGTGCAG,8170 fluorescence intensity (a.u.)
11,TTCAAGTCCACATGGTGCTGACGTGAAACTGTCACATACACGGAGTCACCTAGTGCAG,7250 fluorescence intensity (a.u.)
12,ACAATGTTCCGGGTCTTATATTGCCAAATCAGTGACGTACCGGAGTCACCTAGTGCAG,59800 fluorescence intensity (a.u.)
13,TCGCTCGCTCGCCTGCCAAATCTGCATTGGTGCTAGGAGGCGGAGTCACCTAGTGCAG,3730 fluorescence intensity (a.u.)
14,CTTCGCTCTCTTTTCCATTGCAGAGCCCTCACGCTTCCGCCGGAGTCACCTAGTGCAG,3570 fluorescence intensity (a.u.)
15,CCAAACCCCACGCACGCCGCGTCGCCGCCTCCTCCTCTCCCGGAGTCACCTAGTGCAG,3670 fluorescence intensity (a.u.)
16,GCGGAGGAGGCAAGGAGATCAGGCGGCAGAGGAAAGGGGCCGGAGTCACCTAGTGCAG,3280 fluorescence intensity (a.u.)
17,CGCGCGAGTGCTAGGAAGCTGAGTCACGCCCGCCCTCCTCCGGAGTCACCTAGTGCAG,10700 fluorescence intensity (a.u.)
18,GCGAGGGGCGGGGAGAGCAGCGGCGGCGGCGGAGCGCGGCCGGAGTCACCTAGTGCAG,39200 fluorescence intensity (a.u.)
19,AGGAAGGAAGGAAGCAAAATGCTGACGTGTACATAAACCGCGGAGTCACCTAGTGCAG,16000 fluorescence intensity (a.u.)
20,GTTGGTGGTGGAGCGGGAGGAGGTGCCGGTGGAGGCGGTGCGGAGTCACCTAGTGCAG,53000 fluorescence intensity (a.u.)
21,GAATTGCCACGTAGGCGCCACGTCATATGAAGACCGAGTCCGGAGTCACCTAGTGCAG,45500 fluorescence intensity (a.u.)
